Results filed as inconclusive are left out. Unmarked numbers belong to inactive results. The source made the active and inactive calls. Calls follow the shape of the dose curve; as a rule, active = well fitted curve in the direction sought with a large enough effect in the signal ratio, with a control signal flat (not every such curve was filed as active); inconclusive = small, poorly fitted or top-dose-only effect, or effect the other way, or a change in a side signal; inactive = no such curve, though single readings can be large or run the other way; the % refers to the signal ratio.
Target: Peroxisome proliferator-activated receptor gamma (Homo sapiens) (UniProt P37231)
Assay: qHTS assay for small molecule agonists of peroxisome proliferator-activated receptor gamma signaling (AID 588536)
Conditions: HEK293 PPARg-UAS-bla, beta-lactamase ratio, 16 h, percent of rosiglitazone response, DMSO as zero; series mostly up to 76.7 µM; activation: at the top concentration
Outline: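 Using GeneBLAzer HEK293 cells, response was quantified by CCF4 fluorescence and normalized between basal DMSO (0%) and rosiglitazone 2 uM (100%); curves yielded half-maximal stimulation concentration and efficacy.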

Sequence of Peroxisome proliferator-activated receptor gamma (Homo sapiens) (P37231 whole entry, looked up): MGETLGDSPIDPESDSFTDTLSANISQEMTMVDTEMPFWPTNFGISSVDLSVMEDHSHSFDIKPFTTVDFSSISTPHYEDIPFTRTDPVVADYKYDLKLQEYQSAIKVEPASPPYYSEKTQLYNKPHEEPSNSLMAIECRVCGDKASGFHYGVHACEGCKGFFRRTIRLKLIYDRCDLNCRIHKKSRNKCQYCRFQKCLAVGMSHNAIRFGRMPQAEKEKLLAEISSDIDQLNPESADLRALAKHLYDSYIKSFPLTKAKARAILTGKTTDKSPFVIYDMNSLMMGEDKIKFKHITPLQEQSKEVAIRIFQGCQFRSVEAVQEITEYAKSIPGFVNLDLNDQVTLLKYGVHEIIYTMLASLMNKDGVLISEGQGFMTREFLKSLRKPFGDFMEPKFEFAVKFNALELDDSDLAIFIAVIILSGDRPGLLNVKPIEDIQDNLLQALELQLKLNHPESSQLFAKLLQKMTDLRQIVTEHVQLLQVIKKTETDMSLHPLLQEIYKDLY

SMILES | activation [%] | outcome
C[C@H](CCC(=O)O)[C@H]1CC[C@H]2[C@@H]3[C@H](O)C[C@@H]4C[C@H](O)CC[C@]4(C)[C@H]3C[C@H](O)[C@]12C | 0.659 | 
Cc1ccc(S(=O)(=O)NCl)cc1 | -2.42 | 
CC(C)[C@@H]1CC[C@@H](C)C[C@H]1O | -1.86 | 
Nc1ccc(N=Nc2ccccc2)c(N)n1 |  | inactive
CC(C)CCCCCCc1ccc(O)cc1 | 11.1 | 
CO | 3.88 | 
NC(N)=O | -3.88 | 
c1ccc2ccccc2c1 |  | inactive
OC[C@H]1O[C@@H]2O[C@H]3[C@H](O)[C@@H](O)[C@@H](O[C@H]4[C@H](O)[C@@H](O)[C@@H](O[C@H]5[C@H](O)[C@@H](O)[C@@H](O[C@H]6[C@H](O)[C@@H](O)[C@@H](O[C@H]7[C@H](O)[C@@H](O)[C@@H](O[C@H]1[C@H](O)[C@H]2O)O[C@@H]7CO)O[C@@H]6CO)O[C@@H]5CO)O[C@@H]4CO)O[C@@H]3CO |  | inactive
CO[C@@H]1[C@H](OC(=O)/C=C/C=C/C=C/C=C/C(=O)O)CC[C@]2(CO2)[C@H]1[C@@]1(C)O[C@@H]1CC=C(C)C | 3.55 | 
Nc1nccs1 | -0.979 | 
Oc1cccc(O)c1O | -3.73 | 
C=CC(C)(O)CC/C=C(\C)CCC=C(C)C (configuration not stated) | 4.43 | 
NCCO/C=C/[C@H](N)C(=O)O | -6.98 | 
OCC(O)CO |  | inactive
OC[C@H]1O[C@@](CO)(O[C@H]2O[C@H](CO)[C@@H](O)[C@H](O)[C@H]2O)[C@@H](O)[C@@H]1O | -7.26 | 
CO/N=C(/C(=O)N[C@@H]1C(=O)N2C(C(=O)O)=C(COC(N)=O)CS[C@H]12)c1ccco1 | 8.51 | 
[O-][N+](=Nc1ccccc1)c1ccccc1 | 5.99 | 
O=P(O)(O)O | 0.733 | 
Cc1ccc(S(=O)(=O)O)cc1C | -0.254 | 
CC1=CCC2CC1C2(C)C (configuration not stated) | 0.403 | 
C/C=C/C=C/C(=O)O | 0.514 | 
OB(O)O |  | inactive
O.O.O.O.O.O.O.O=S(=O)([O-])[O-].[Co+2] | -0.228 | 
NCCN | 3.31 | 
O=C(OCc1ccccc1)c1ccc(O)cc1 | 5.75 | 
CC[C@H]1OC(=O)[C@H](C)[C@@H](O[C@H]2C[C@@](C)(OC)[C@@H](O)[C@H](C)O2)[C@H](C)[C@@H](O[C@@H]2O[C@H](C)C[C@H](N(C)C)[C@H]2O)[C@](C)(O)C[C@@H](C)CN(C)[C@H](C)[C@@H](O)[C@]1(C)O | -5.47 | 
